Among the data in the supplement of paper PMC13380429 are SARS-CoV-2 infection rate values, retold here.

Each structure is given as a SMILES string.

The test concerns Vero E6 infected with SARS-CoV-2. In words: SARS-CoV-2 infection rate relative to infected DMSO; higher = more infection, active = 60 or less. The conditions noted are these: 24 h.
In the case of `CN1CCN(c2cccc(Nc3nc4c(-c5ccc(S(C)(=O)=O)cc5)cccn4n3)c2)CC1` (0.833333 µM), the SARS-CoV-2 infection rate is 106% (inactive).

Consider `Oc1cccc(Nc2ncc(F)c(Nc3cccc(O)c3)n2)c1` (0.833333 µM), for which the SARS-CoV-2 infection rate was 100% (inactive).

As to `CC(C)(Oc1ccc(CCNC(=O)c2ccc(Cl)cc2)cc1)C(=O)O` [bezafibrate] (10 µM), the SARS-CoV-2 infection rate is 104% (inactive).

For `CCCCCC(O)CCCC(=O)O` (stereo not drawn) (10 µM), the SARS-CoV-2 infection rate is 103% (inactive).

As to `NCc1ccccc1CC(=O)N[C@@H]1C(=O)N2C(C(=O)O)=C(CSc3nnnn3CC(=O)O)CS[C@H]12` [ceforanide] (10 µM), the SARS-CoV-2 infection rate is 100% (inactive).

Take `CCOC(=O)[C@H](CCc1ccccc1)N[C@@H](C)C(=O)N1[C@H](C(=O)O)C[C@H]2CCCC[C@@H]21` [trandolapril] (10 µM): the SARS-CoV-2 infection rate is 106% (inactive).

Take `COc1ccc(C(=O)NCc2ccc(OCCN(C)C)cc2)cc1OC` [itopride] (10 µM): the SARS-CoV-2 infection rate was 90.5% (inactive).

Consider `CCN(CC)Cc1ccc(C(=O)N(CCc2ccccc2OC)[C@@H]2CCNC2)cc1` (10 µM), for which the SARS-CoV-2 infection rate was 98.5% (inactive).

Regarding `COc1cc(C[C@@H](CO)[C@H](CO)Cc2ccc(O)c(OC)c2)ccc1O` [secoisolariciresinol-(-)] (10 µM), the SARS-CoV-2 infection rate is 109% (inactive).

For `C=CC1=C(C)c2cc3[nH]c(cc4nc(cc5[nH]c(cc1n2)c(C)c5CCC(=O)O)C(CCC(=O)O)=C4C)c(C)c3C=C` [protoporphyrin-IX] (10 µM), the SARS-CoV-2 infection rate is 115% (inactive).

With `CC(C)NCC(O)c1ccccc1Cl` (stereo not drawn) [clorprenaline] (10 µM), the SARS-CoV-2 infection rate was 96.5% (inactive).

Turning to `Nc1nc2[nH]cc(CCc3ccc(C(=O)N[C@@H](CCC(=O)O)C(=O)O)cc3)c2c(=O)[nH]1` [pemetrexed] (10 µM), the SARS-CoV-2 infection rate is 121% (inactive).

Turning to `CC(C)Oc1cccc(-n2c(CCc3c[nH]c4ccc(Br)cc34)nc3ccccc3c2=O)c1` (10 µM), the SARS-CoV-2 infection rate was 93% (inactive).

As for `CC(C)=CCc1c(O)cc(O)c2c(=O)c(O)c(-c3ccc(C(F)(F)F)cc3)oc12` (0.833333 µM), the SARS-CoV-2 infection rate is 104% (inactive).

For `O=C(Nc1ccc([N+](=O)[O-])cc1Cl)c1cc(Cl)ccc1O` [niclosamide] (0.833333 µM), the SARS-CoV-2 infection rate is 97% (inactive).

`c1cc(-c2cnn3cc(-c4ccc(N5CCNCC5)cc4)cnc23)c2cccnc2c1` (0.833333 µM): the SARS-CoV-2 infection rate is 103% (inactive).

On to `CC[C@H]1OC(=O)[C@H](C)[C@@H](O[C@H]2C[C@@](C)(OC)[C@@H](O)[C@H](C)O2)[C@H](C)[C@@H](O[C@@H]2O[C@H](C)C[C@H](N(C)C)[C@H]2O)[C@](C)(O)C[C@@H](C)C(=O)[C@H](C)[C@@H](O)[C@]1(C)O` [erythromycin] (10 µM), for which the SARS-CoV-2 infection rate is 102% (inactive).

`CC(=O)OCC(=O)[C@H]1CC[C@H]2[C@@H]3CCC4=CC(=O)CC[C@]4(C)[C@H]3CC[C@]12C` [deoxycorticosterone-acetate] (10 µM): the SARS-CoV-2 infection rate is 102% (inactive).

On to `Cc1noc2c1-c1ccccc1C(c1ccc(Cl)cc1)=N[C@H]2CC(N)=O` (10 µM), for which the SARS-CoV-2 infection rate is 108% (inactive).

In the case of `CC[C@H](CC[C@@H](C)[C@H]1CC[C@H]2[C@@H]3CC=C4C[C@@H](O[C@@H]5O[C@H](CO)[C@@H](O)[C@H](O)[C@H]5O)CC[C@]4(C)[C@H]3CC[C@]12C)C(C)C` [daucosterol] (10 µM), the SARS-CoV-2 infection rate is 102% (inactive).

Consider `O=C(Oc1ccc([N+](=O)[O-])cc1)N1CCC(C(O)(c2ccc3c(c2)OCO3)c2ccc3c(c2)OCO3)CC1` (10 µM), for which the SARS-CoV-2 infection rate was 103% (inactive).

Consider `O=C(COc1ccc(Cl)cc1)N1CCN(Cc2ccc3c(c2)OCO3)CC1` [fipexide] (10 µM), for which the SARS-CoV-2 infection rate was 112% (inactive).

As to `CC[C@@H]1Cn2c(c3nc(-c4ccccc4)nc-3n(C)c2=O)N1` (10 µM), the SARS-CoV-2 infection rate is 90.5% (inactive).

On to `C[C@@H](N)[C@@H](O)c1ccccc1` [1S,2R-phenylpropanolamine] (10 µM), for which the SARS-CoV-2 infection rate was 114% (inactive).

As for `CCN(Cc1ccncc1)C(=O)C(CO)c1ccccc1` (stereo not drawn) [tropicamide] (10 µM), the SARS-CoV-2 infection rate was 104% (inactive).

As for `Cc1cncc(CN2CCC(=C3c4ccc(Cl)cc4CCc4cccnc43)CC2)c1` [rupatadine] (10 µM), the SARS-CoV-2 infection rate is 108% (inactive).

For the molecule `Oc1cc(O)cc(O)c1` [phloroglucin] (10 µM), the SARS-CoV-2 infection rate is 114% (inactive).

As to `O=c1cc(N2CCOCC2)oc2c(-c3ccccc3)cccc12` (0.833333 µM), the SARS-CoV-2 infection rate is 98.5% (inactive).
